Assay results from PubChem BioAssay (NCI).
Compounds without any hit were thinned out: in the full panel of roughly 79,000, 15% have a hit. Calls of active or inactive are those of the source. Cut-off read from the data, not from the text of the source: active = growth inhibition above about 70%; inactive = the rest.

Assays:
[1] = NCI Yeast Anticancer Drug Screen. Data for the rad52 strain (AID 147);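 note: 0% = growth of vehicle-treated control cultures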; conditions: S. cerevisiae rad52 mutant growth inhibition, hits give high values
How it was run: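 Inhibition of yeast growth, referenced to vehicle controls, was the measured output for a strain with defective DNA damage repair.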

[2] = NCI Yeast Anticancer Drug Screen. Data for the wt1 strain (AID 149);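 note: 0% = growth of vehicle-treated wt1 cultures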; conditions: S. cerevisiae wt1 strain (SPY 50644) growth inhibition, hits give high values
How it was run: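 Vehicle-normalised growth inhibition; strain wt1; compound exposure.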

[3] = NCI Yeast Anticancer Drug Screen. Data for the rad50EPP+ strain (AID 151);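 note: 0% = growth of vehicle-treated control cultures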; conditions: S. cerevisiae rad50 mutant strain, hits give high values
How it was run: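 Genetically defined yeast (rad50EPP+, DNA damage repair alteration) is grown with compound, and inhibition of growth is expressed relative to vehicle-treated controls.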

[4] = NCI Yeast Anticancer Drug Screen. Data for the mgt1 strain (AID 153); conditions: S. cerevisiae mgt1 mutant growth inhibition, hits give high values
How it was run: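 In the mgt1 strain, test compounds were added and growth inhibition was determined relative to vehicle-treated controls.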

[5] = NCI Yeast Anticancer Drug Screen. Data for the rad50 strain (AID 155);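 note: 0% = growth of vehicle-only cultures of the same strain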; conditions: S. cerevisiae rad50 strain growth inhibition, hits give high values
How it was run: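 A DNA repair-deficient yeast mutant serves as the test organism; compound-induced growth inhibition is calculated against vehicle-treated cells.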

[6] = NCI Yeast Anticancer Drug Screen. Data for the mec2-1 strain (AID 157); conditions: S. cerevisiae mec2-1 strain, hits give high values
How it was run: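 Each compound was tested on mec2-1 yeast, a strain altered in DNA damage repair or cell cycle control. Growth inhibition is reported relative to vehicle.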

[7] = NCI Yeast Anticancer Drug Screen. Data for the rad14 strain (AID 159);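 note: 0% = growth of vehicle-treated control cultures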; conditions: S. cerevisiae rad14 strain growth inhibition, hits give high values
How it was run: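 Vehicle-treated cultures served as the baseline for growth inhibition of a DNA repair-mutant yeast strain exposed to each compound.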

[8] = NCI Yeast Anticancer Drug Screen. Data for the sgs1 mgt1 strain (AID 161);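 note: 0% = growth of cultures given vehicle only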; conditions: S. cerevisiae sgs1 mgt1 strain, hits give high values
How it was run: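 Mutant yeast exposed to compound; growth scored against vehicle-only wells.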

[9] = NCI Yeast Anticancer Drug Screen. Data for the CLN2oe strain (AID 163);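 note: 0% = growth of vehicle-only control cultures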; conditions: S. cerevisiae CLN2oe strain, hits give high values
How it was run: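 First, the altered yeast strain was treated with each compound; second, its growth was measured; finally, inhibition was derived by comparison with vehicle controls.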

[10] = NCI Yeast Anticancer Drug Screen. Data for the cln2 rad14 strain (AID 165);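 note: 0% = growth equal to vehicle treated cultures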; conditions: S. cerevisiae cln2 rad14 strain, hits give high values
How it was run: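 Test compounds were added to cln2 rad14 yeast cultures; inhibition of growth was then determined by comparison with vehicle treatment.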

[11] = NCI Yeast Anticancer Drug Screen. Data for the bub3 strain (AID 167); conditions: S. cerevisiae bub3 mutant strain, hits give high values
How it was run: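 Inhibition values come from growth of compound-treated mutant yeast normalised to vehicle-treated controls.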

[12] = NCI Yeast Anticancer Drug Screen. Data for the wt2 strain (AID 169);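 note: 0% = growth of vehicle-treated yeast cultures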; conditions: S. cerevisiae wt2 strain growth inhibition, hits give high values
How it was run: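 The panel's yeast strains carry defined changes in DNA repair or cell cycle genes. Each strain is grown with compound, and growth loss is scored relative to vehicle.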

[13] = NCI Yeast Anticancer Drug Screen. Data for the mlh1 strain (AID 171);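 note: 0% = growth of vehicle-treated control cultures of the same strain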; conditions: S. cerevisiae mlh1 strain growth inhibition, hits give high values
How it was run: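 Inhibition values reflect reduced yeast growth in the presence of compound, referenced to vehicle controls, using a strain chosen for its alteration in DNA repair or cell cycle control.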

[14] = NCI Yeast Anticancer Drug Screen. Data for the mlh1 rad18 strain (AID 175); conditions: S. cerevisiae mlh1 rad18 strain growth inhibition, hits give high values
How it was run: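 Inhibition values reflect reduced growth of mutant yeast versus vehicle-treated controls following compound exposure; the mutations affect DNA damage repair.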

[15] = NCI Yeast Anticancer Drug Screen. Data for the rad18 strain (AID 177); conditions: S. cerevisiae rad18 mutant growth inhibition, hits give high values
How it was run: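 Steps: expose repair-mutant yeast to compound; measure growth; express as inhibition relative to vehicle control.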

[16] = at 5.0 µM (retest, dose inferred, filed as 0.5)
[17] = at 50.0 µM (retest, dose inferred, filed as 5.0)

Measured: growth inhibition

CCC(=O)OCCn1c2nc(=O)[nH]c(=O)c-2nc2cc(C)c(C)cc21
active: [3]; at 33.0 µM 73% | [3]; at 100.0 µM 88% | [4]; at 33.0 µM 75% | [4]; at 100.0 µM 88% | [8]; [17] 91% | [12]; at 33.0 µM 85% | [12]; at 100.0 µM 93% | [13]; at 100.0 µM 86%
inactive: [1]; at 1.2 µM -10% | [1]; at 3.7 µM -12% | [1]; at 11.0 µM -5% | [1]; at 33.0 µM 0% | [1]; at 100.0 µM 0% | [2]; at 1.2 µM 8% | [2]; at 3.7 µM -4% | [2]; at 11.0 µM 4% | [2]; at 33.0 µM 7% | [2]; at 100.0 µM 11% | [3]; at 1.2 µM -1% | [3]; at 3.7 µM -13% | [3]; at 11.0 µM 24% | [4]; at 1.2 µM -1% | [4]; at 3.7 µM -8% | [4]; at 11.0 µM 3% | [5]; at 1.2 µM -57% | [5]; at 3.7 µM -17% | [5]; [16] 3% | [5]; at 11.0 µM -9% | [5]; at 33.0 µM 15% | [5]; [17] 10% | [5]; at 50.0 µM 33.3% | [5]; at 100.0 µM 44% | [6]; at 1.2 µM -2% | [6]; at 3.7 µM -3% | [6]; [16] 3% | [6]; at 11.0 µM -2% | [6]; at 33.0 µM -4% | [6]; [17] 14% | [6]; at 50.0 µM 42.9% | [6]; at 100.0 µM -1% | [7]; at 1.2 µM 3% | [7]; at 3.7 µM 0% | [7]; at 11.0 µM 23% | [7]; at 33.0 µM 14% | [7]; at 100.0 µM -3% | [8]; [16] 2% | [8]; at 50.0 µM 57.5% | [9]; at 1.2 µM -7% | [9]; at 3.7 µM -5% | [9]; at 11.0 µM -3% | [9]; at 33.0 µM -5% | [9]; at 100.0 µM -2% | [10]; [16] -1% | [10]; [17] 3% | [10]; at 50.0 µM 19.9% | [11]; at 1.2 µM -7% | [11]; at 3.7 µM -4% | [11]; [16] -2% | [11]; at 11.0 µM -5% | [11]; at 33.0 µM 5% | [11]; [17] 10% | [11]; at 50.0 µM 3.15% | [11]; at 100.0 µM 35% | [12]; at 1.2 µM -8% | [12]; at 3.7 µM -1% | [12]; at 11.0 µM 20% | [13]; at 1.2 µM -11% | [13]; at 3.7 µM -6% | [13]; at 11.0 µM -5% | [13]; at 33.0 µM 65% | [14]; [16] 5% | [14]; [17] 29% | [14]; at 50.0 µM 21.1% | [15]; at 1.2 µM -3% | [15]; at 3.7 µM -1% | [15]; at 11.0 µM -1% | [15]; at 33.0 µM 7% | [15]; at 100.0 µM 11%
